# Columns and labels:
# Details in all cases: concentration: 10 µM; 24 h
# HCC1569 [1] = assay: cell number relative to DMSO (% of DMSO); higher = more cells (less growth inhibition / toxicity)
# In short: (§1)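 Cell number or H1.0 nuclear intensity appears as percent of the plate control, based on the median of replicates. Measurements came from HCC1569 and TDF cells exposed in triplicate to compounds at 10 µM for 24 h at 37 °C, then imaged in six fields per well at ×10. Positional effects were smoothed out of HCC1569 values.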
# TDF [2] = assay: as above
# In short: as §1
# TDF [3] = assay: H1.0 immunofluorescence intensity relative to DMSO (% of DMSO); higher = stronger H1.0 induction, active = 120 or more
# In short: as §1
# HCC1569 [4] = assay: H1.0 immunofluorescence intensity relative to DMSO (% of DMSO); higher = stronger H1.0 induction, active = 140 or more
# In short: as §1
# 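For H1.0 immunofluorescence intensity relative to DMSO in this document: TDF is a line of transformed human dermal fibroblasts of mesenchymal origin.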
# 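For cell number relative to DMSO in this document: TDF denotes transformed human dermal fibroblasts of mesenchymal origin.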
SMILES,cell number (HCC1569 [1]),cell number (TDF [2]),H1.0 immunofluorescence intensity (TDF [3]),H1.0 immunofluorescence intensity (HCC1569 [4])
CCCCOC(=O)NS(=O)(=O)c1sc(CC(C)C)cc1-c1ccc(Cn2c(CC)nc3c(C)cc(C)nc32)cc1,99.7,106,84.8 (inactive),100 (inactive)
CC(C)(C)NCC(O)COc1cccc2[nH]c(=O)[nH]c12.Cl (racemic),97.7,110,93.5 (inactive),97.9 (inactive)
O=C(O)Cc1sc(-c2ccccc2)nc1-c1ccc(Cl)cc1 [Fentiazac],91.8,107,89.6 (inactive),116 (inactive)
Clc1cccc(CNC2=Nc3ccccc3NC23CCNCC3)c1,99,89.6,106 (inactive),124 (inactive)
NCCCC(=O)O,109,106,108 (inactive),96.5 (inactive)
"CCCCC(C)(O)CC=CC1C(O)CC(=O)C1CCCCCCC(=O)O (stereo not given) [Misoprostol, free acid]",100,85.8,95.6 (inactive),98.8 (inactive)
CC(=O)OCC[N+](C)(C)C [Acetylcholine],106,103,100 (inactive),100 (inactive)
COc1cc2nccc(Oc3ccc(NC(=O)Nc4cc(C)on4)c(Cl)c3)c2cc1OC [Tivozanib],79.2,101,99 (inactive),116 (inactive)
N=C(N)c1ccc(OCCCCCOc2ccc(C(=N)N)cc2)cc1 [Pentamidine],101,104,92.3 (inactive),113 (inactive)
COc1ccc(Cl)cc1C(=O)NCCc1ccc(S(=O)(=O)NC(=O)NC2CCCCC2)cc1 [Glibenclamide],101,105,93.9 (inactive),90.3 (inactive)
